Assay outcomes as filed in PubChem BioAssay.
SMN2 splice up = enhancers of SMN2 splice variant expression. HEK293 SMN2-luciferase splicing reporter, luminescence, 30-36 h. Potency, µM (top dose mostly 46.1 µM), actives largely listed as activators. hit rate 2.8% among 210,000. AID 1458; also: nearly all actives have a fitted effect of over 55% in size
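HEK293 cells carry an SMN2 […]–luciferase reporter in which exon 7 inclusion puts luciferase in frame. Cells were plated 10-12 h before compound addition, then incubated 30-36 h at 37C. ONE-Glo luminescence was read; sodium butyrate at 4.5 mM final served as control.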
FLuc modulator = inhibits or activates purified firefly luciferase, miR-21 counter-screen; P08659; purified FLuc, Km substrates, luminescence inhibition; Potency, µM (titrated, usually from 57.5 µM), actives largely listed as inhibitors; hit rate 6.9% among 360,000; AID 588342; also: nearly all actives have a fitted effect of over 55% in size
Target sequence (P08659 whole entry, looked up): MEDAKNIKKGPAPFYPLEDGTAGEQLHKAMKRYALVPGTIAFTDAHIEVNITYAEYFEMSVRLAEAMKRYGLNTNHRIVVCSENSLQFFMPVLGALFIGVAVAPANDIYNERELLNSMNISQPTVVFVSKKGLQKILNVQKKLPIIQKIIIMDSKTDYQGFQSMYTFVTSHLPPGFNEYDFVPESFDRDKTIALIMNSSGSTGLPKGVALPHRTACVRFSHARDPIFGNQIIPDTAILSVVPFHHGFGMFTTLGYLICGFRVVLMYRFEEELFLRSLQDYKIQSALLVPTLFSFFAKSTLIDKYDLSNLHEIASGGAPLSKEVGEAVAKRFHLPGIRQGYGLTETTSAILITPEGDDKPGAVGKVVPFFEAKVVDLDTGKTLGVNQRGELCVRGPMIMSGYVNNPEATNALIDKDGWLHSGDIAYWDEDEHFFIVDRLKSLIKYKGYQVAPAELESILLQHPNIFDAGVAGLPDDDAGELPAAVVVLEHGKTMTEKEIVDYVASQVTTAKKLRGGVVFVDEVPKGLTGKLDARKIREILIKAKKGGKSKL
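Purified P. pyralis luciferase (10nM final) with 10uM D-luciferin and 10uM ATP (Km levels) in 50mM Tris acetate pH 7.5, 10mM Mg acetate, 0.01% Tween-20, 0.05% BSA; qHTS 6-point titration, ~60 µM downward; luminescence read.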
ELG1 genotoxic = inducers of genotoxicity in HEK293T ELG1-luciferase cells; HEK293T ELG1-luciferase reporter, luminescence, 16 h; hit rate 1.3% among 330,000; Potency, µM (titrated, usually from 46 µM), actives largely listed as activators; also: nearly all actives have a fitted effect of over 60% in size
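DMSO vehicle served as control against compound-treated ELG1-luciferase HEK293T cells; exposure lasted 16 hr at 37 °C and 5% CO2, followed by ONE-Glo luminescence detection after 30 min.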
NPC1 promoter act = activates the NPC1 promoter; Huh7 NPC1 promoter luciferase reporter, 24 h; Potency, µM (titrated, usually from 9.22 µM), usual class: activators; hit rate 2.4% among 320,000; also: nearly all actives have a fitted effect of over 60% in size
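Huh7 reporter cells (NPC1 promoter driving luciferase) are dosed with compound for 24 h at 37 °C, 5% CO2; luciferase detection reagent is then added and luminescence measured after 10 min at ambient temperature.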
ELG1 repair inh = ELG1-dependent DNA repair inhibition. HEK293T ELG1-luciferase reporter, luminescence, 16 h; DNA damage induced by 5-fluorouridine. Potency, µM (top dose mostly 46.1 µM), actives largely listed as inhibitors. hit rate 2.3% among 330,000. AID 504467; also: nearly all actives have a fitted effect of over 55% in size
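5-Fluorouridine DNA damage + compound/DMSO, 2,000 cells/well, 16 h, 37 °C/5% CO2. ONE-Glo, 30 min RT, luminescence. Readout = decrease in reporter signal.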
Rab9 promoter act = activates the Rab9 promoter | Huh7 Rab9 promoter-luciferase reporter, luminescence, 24 h | Potency, µM (series often up to 9.22 µM), hits mostly activators | hit rate 2.8% among 320,000; also: nearly all actives have a fitted effect of over 60% in size
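Steps: seed 1500 Huh7 Rab9-luc cells per well, rest 2 h at 37 °C; add compound in DMSO; incubate 24 h; add luciferase reagent, 10 min ambient; read luminescence.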
Numbers stand for hits; 0 = inactive; ? = inconclusive; - = no result shown; [ ] = another dose, or the depositor's remark. Sampled rows, rich in hits. Any-hit rate of the full collection: about 9.3%. Calls follow the shape of the dose curve; as a rule, active = well fitted curve in the direction sought with a large enough effect; inconclusive = small, poorly fitted or top-dose-only effect, or another doubt; inactive = no such curve, though single readings can be large; an effect the other way counts as inactive or inconclusive.

SMILES	SMN2 splice up	FLuc modulator	ELG1 genotoxic	NPC1 promoter act	ELG1 repair inh	Rab9 promoter act
COc1cc(/C=N/NC(=O)c2ccccc2O)ccc1OC(=O)CC1SC(=O)NC1=O (stereo unspecified)	-	17µM	0	0	?	0
O=C(/C=C/c1ccccc1)c1c[nH]c2ccccc12	-	0.19µM	?	0.631µM	?	0.355µM
Cc1ccc(N=C(c2cccs2)N2CCOCC2)cc1	17.8µM	0	?	0	?	0
CC(=O)c1c(C)[nH]c(C(=O)OCc2c(F)cccc2Cl)c1C	0	0	0	0	7.3µM	0
Cc1ccc(NC(=O)c2noc3c2CCC3)cc1C	2.8µM	2.4µM	?	3.2µM	?	0.63µM
O=C1C=C(c2ccc(Cl)c(C(F)(F)F)c2)C[C@@H](c2ccc(F)cc2)C1	-	0	0	0	?	0
CCSCc1nnc(SCC(=O)Nc2nccs2)n1CC	0	0	0	0	0	0
COc1nc(-c2ccc(C)cc2)ccc1-c1noc(-c2ccccc2Br)n1	0	?	-	-	-	-
Cc1ccc(C(=O)Cn2nnc(-c3ccccc3)n2)cc1	-	19µM	0	0	0	0
CC1=CN2C(=N)/C(=C/c3ccco3)C(=O)N=C2S1	3.5µM	1.5µM	?	2.5µM	?	1.8µM
O=C(COc1ccc2c(c1)OCO2)Nc1ccccc1F	0	6.01µM	?	?	?	?
CCN(CC1COc2ccccc2O1)C(=S)Nc1ccc(F)cc1 (stereo unspecified)	0	0	0	0	?	0
O=C(Cc1ccccc1)N/N=C/c1cc(Br)c(Br)o1	0	?	0	0	?	?
CCOc1ccc(C(=O)NCC2CCCO2)cc1OCC (stereo unspecified)	-	0	0	0	0	0
O=C(O)Cc1ccc(NC(=O)Nc2cccc(Cl)c2)cc1	-	17µM	0	0	0	0
N#Cc1ccc(-c2nc3ccc(Br)cc3c(=O)n2O)cc1	-	0	0	0	9.2µM	0
CSc1nnc2c(n1)[nH]c1c(C)cccc12	0	?	0	0	?	0
COC(=O)c1cn(-c2cccc(C)n2)cn1	0	0	0	0	?	0
O=C(CSc1nc2ccccc2[nH]1)Nc1cccc(S(=O)(=O)N2CCOCC2)c1	-	0	0	0	?	0
CCC(C)Nc1ncnc2c1cnn2Cc1ccc(Cl)cc1 (stereo unspecified)	0	0	0	0	?	0
COc1ccc(-n2nc3cc(C)c(NC(=O)COc4cccc(C)c4)cc3n2)cc1	0	?	-	-	-	-
Clc1ccccc1C1Nc2cccc3cccc(c23)N1	-	?	0	0	0	0
O=C(NCc1cccnc1)c1ccc(-c2cc(Cl)ccc2Cl)o1	-	0	0	0	23µM	0
O=C(Nc1ccccc1)Nc1nnc(/C=C/c2ccccc2Cl)s1	-	0	0	0	0	0
CCN(CC(=O)NCc1ccc(F)cc1)C(=O)c1cc2ccccc2o1	-	0	0	0	0	0
SMILES	SMN2 splice up	FLuc modulator	ELG1 genotoxic	NPC1 promoter act	ELG1 repair inh	Rab9 promoter act
CS(=O)(=O)c1ccccc1C(=O)Nc1ccc(-c2nc3ccccc3[nH]2)cc1	-	13µM	0	?	?	3.5µM
CN1/C(=C\C=C2/C(=O)Oc3ccccc3C2=O)C(C)(C)c2ccccc21	?	?	?	?	0	2.8µM
CCOc1ccc(S(=O)(=O)Nc2cccc(-c3ccc(N4CCC(C)CC4)nn3)c2)cc1	-	2.7µM	-	-	-	-
COc1cccc(CC(=O)Nc2nc3ccccc3[nH]2)c1	0	0	0	0	0	0[1.84 µM]
Cc1cc(NS(=O)(=O)c2ccc(NC(=O)c3cc(-c4cccnc4)nc4ccc(Cl)cc34)cc2)no1	0	0	0	0	0	0[1.84 µM]
COc1cc2nc(Nc3ccc(F)cc3)nc(N)c2cc1OC	0	?	0	0	?	0
N/C(=N\OC(=O)c1ccc2c(c1)OCO2)c1ccc([N+](=O)[O-])cc1	0	?	?	?	?	?
Cc1ccc2nc(NC(=O)[C@H](C)N3C(=O)C4CC=CCC4C3=O)sc2c1 (stereo partly specified)	0	17µM	0	0	?	0
COc1ccccc1NC(=O)CN1C(=O)C(C)(C)c2ccccc21	-	0	-	-	-	-
Cc1nnc(SCC(=O)c2cc(C)n(-c3ccc4c(c3)OCO4)c2C)s1	-	23.9µM	?	0	?	?
